Data from PubChem BioAssay AID2314 (National Center for Advancing Translational Sciences (NCATS), 2010).
Out of some 300,000 compounds screened, about 37,000 (12%) were called active. For the sample, actives were picked, then their nearest neighbours and some compounds at random. Values without a mark were called inactive. Cut-off read from the data, not from the text of the source: active = max response mostly above about 13% (no sharp cut-off); inactive = mostly below about 14%.

Experiment: Cycloheximide Counterscreen for Small Molecule Inhibitors of Shiga Toxin; note: read at 38.3 µM for the half of the compounds with a filed dose; 0% is about no effect
Settings: cell reporter, cycloheximide protein synthesis inhibition counterscreen; active compounds read high
Work on `CCc1nc(Nc2ccc(NC(C)=O)cc2)c2oc3ccccc3c2n1` yielded a max response of -3.08%. With `COc1ccccc1CCNC(=O)c1cnccn1` the max response was 12.4%. For `Cc1ccc2nc(NC(=O)C3CCN(S(=O)(=O)c4ccc5c(c4)oc(=O)n5C)CC3)sc2c1`, the max response was -6.17%. Molecule `CCC1=NN2C(=N)/C(=C/c3cc(C)n(-c4ccccc4)c3C)C(=O)N=C2S1` has a max response of 4.37%. `CC(=O)N(Cc1cc(=O)[nH]c2ccccc12)c1ccc(C)cc1C` gave a max response of -0.991%. `COc1ccc(-c2nnc(NC(=O)CS(=O)(=O)c3ccc(Cl)cc3)o2)c(OC)c1` gave a max response of 13.7%. With `Cc1c(NC(=O)c2cc(-c3ccc(Br)cc3)on2)c(=O)n(-c2ccccc2)n1C` the max response was -1.9%. In the case of `CC1CN(C(=S)Nc2ccccc2F)CC(C)O1` (configuration not stated), the max response is reported as 1.94%. For `Cc1ccc(C2CC(c3cccc(NS(C)(=O)=O)c3)=NN2S(C)(=O)=O)cc1` (configuration not stated), the max response was 45.1% (active). With `O=C(CSc1ccc(-c2ccc(F)cc2)nn1)Nc1ccc2c(c1)OCCO2` the max response was 10.9%. `Cc1cccc(NC(=O)Cn2cc(C(=O)c3ccco3)c3ccccc32)c1` showed a max response of -2.38%. For `O=C(Nc1ccc(O)cc1)c1ccc(NC(=O)c2ccco2)cc1`, the max response was 31.9% (active). For `O=C(NCCc1ccco1)c1nn(Cc2ccccc2)c(=O)c2ccccc12`, the max response was 11.7% (active). Work on `CC(=O)Nc1ccccc1C(=O)C(=O)Nc1ccc(F)cc1` yielded a max response of 11.7%. Work on `O=C(CN(C(=O)CCC(=O)Nc1nccs1)c1ccc(F)cc1)NCc1ccc2c(c1)OCO2` yielded a max response of -6.07%. In the case of `O=C(CSc1cccc[n+]1[O-])c1ccc(-c2ccccc2)cc1`, the max response is reported as 44.8% (active). `CN1C(=O)[C@H]2[C@@H](C3CC3)N3C(=O)CN(Cc4ccccc4)C(=O)[C@@]3(C)[C@H]2C1=O` showed a max response of -0.826%. Molecule `O=C(O)CCn1cc(/C=C/C(=O)c2ccc(Cl)cc2)c(-c2cccc(Br)c2)n1` has a max response of 0.455%. With `CCN1/C(=C/C(=S)Nc2ccccc2)Sc2ccccc21` the max response was 44.5% (active). In the case of `Cc1cccc(N(C(=O)Cc2cccs2)C(C(=O)NCc2ccco2)c2ccncc2)c1` (configuration not stated), the max response is reported as 7.8%. For `S=C(Nc1cccc(Cl)c1)Nc1ccc2c(c1)OCCO2`, the max response was 42.2% (active). With `C=C(C)c1cccc(C(C)(C)NC(=O)NC2CCCC2)c1` the max response was -2.37%. With `C/C(CC(=O)N1CCN(C=O)CC1)=N\NC(=O)c1ccc(Br)cc1` the max response was 7.55%. `CCN(CC)C(=O)c1ccc(NC(=O)c2sccc2-c2ccccc2)cc1` gave a max response of 0.344%. With `CC(C)(C)c1cc2cccnc2n1Cc1cccc(F)c1` the max response was -4.56%. Work on `N/C(Cc1ccc([N+](=O)[O-])cc1)=N\OC(=O)COc1ccc2ccccc2c1` yielded a max response of -3.82%. With `O=C(O)c1ccc(S(=O)(=O)N2CCOCC2)o1` the max response was -6.82%. For `C/C(=N\Nc1ncc(Cl)cc1Cl)c1cccs1`, the max response was 45.9% (active). `C=CCOc1ccc(/C=C2\SC(=S)N(CCC(=O)O)C2=O)cc1` gave a max response of -2.97%. With `Cc1ccc(/C=N/NC(=O)CN2CCN(Cc3ccccc3)CC2)s1` the max response was 8.96%. In the case of `O=C(c1ccc(Cl)c(S(=O)(=O)N2CCCCC2)c1)N1CCCCCC1`, the max response is reported as -2.78%. `CCC1S/C(=N/N=C/c2ccco2)NC1=O` (configuration not stated) gave a max response of 0.781%. `COc1cccc(/C=C2/SC(=S)N(CC(=O)NC3C=CS(=O)(=O)C3)C2=O)c1` (configuration not stated) showed a max response of 8.26%. For `CC(C)N1C(=O)C2C(C(=O)NC3CCCCC3)C3C=CC2(O3)C1C(=O)NC1CCCC1` (configuration not stated), the max response was -1.06%. `C/C(=N\NC(=O)Cc1ccc(F)cc1)c1ccc(F)cc1` gave a max response of -1.95%. In the case of `COc1ccc(C2CC(c3ccccc3)=NN2C(=O)CSc2nccc(=O)[nH]2)cc1` (configuration not stated), the max response is reported as 40% (active). For `O=C(COc1ccccc1Cl)N1CCCCCCC1`, the max response was 4.62%. In the case of `CC(=O)N1CCc2cc(S(=O)(=O)NC3CCCCC3)ccc21`, the max response is reported as -2.05%. For `CCO[C@@H]1OC(C(N)=O)=C[C@H](c2ccc(Br)cc2)[C@H]1CCCO`, the max response was -0.863%. With `O=C(c1cccs1)N1CCCC(c2nc(-c3ccc(F)cc3)no2)C1` (configuration not stated) the max response was 26.6% (active). `CCOC(=O)C1CCCN(C(=O)COc2ccc(N(C)S(=O)(=O)c3ccc(C)cc3)cc2)C1` (configuration not stated) showed a max response of -3.78%. In the case of `COc1ccc(/C=C/C(=O)OCC(=O)Nc2cccc(Oc3ccccc3)c2)c(OC)c1`, the max response is reported as -2%. With `CCOCCCNC(=O)c1cc2c(=O)n3ccccc3nc2s1` the max response was 30.4% (active). Molecule `CC(C)CC[n+]1ccn(C2=C([O-])c3ccccc3C(=O)/C2=N\S(=O)(=O)c2ccccc2)c1` has a max response of -1.98%. For `COc1ccccc1CCNC(=O)C1CCN(C(=O)/C=C/c2ccccc2)CC1`, the max response was 14.7% (active). Work on `O=C1CCN(C(=S)NCCc2ccccc2)CC1` yielded a max response of 16%. For `O=C(Nc1ccccc1N1CCCC1)c1ccc2ccccc2c1`, the max response was 18.5%. Work on `COc1cccc(CNC(=O)Cc2csc(Nc3nc(=S)[nH]c4ccccc34)n2)c1` yielded a max response of 10.3%. With `CCOc1ccc(C(=O)NC(=S)Nc2ccc(NC(=O)C(C)C)cc2)cc1[N+](=O)[O-]` the max response was -1.26%. With `O=C(N/N=C/C=C/c1ccco1)c1cccs1` the max response was 46% (active). For `Cc1c(Cl)cnc(NC(=O)COC(=O)c2ccc(S(=O)(=O)NCc3ccco3)cc2)c1Cl`, the max response was -0.376%. `COc1ccc(C(=O)Nc2cc(C)c(NC(=O)c3ccccc3OC)cn2)cc1` gave a max response of 9.29%. For `O=C(C1CCN(S(=O)(=O)Cc2ccccc2)CC1)N1CCCc2ccccc21`, the max response was 11.2%. For `CCC(CC)c1nnc(NC(=O)C2CCN(C(=O)c3ccco3)CC2)s1`, the max response was -2.36%. With `O=C(Nc1ccncc1)c1ccc([N+](=O)[O-])cc1Cl` the max response was -4.24%. With `O=C(NC1CCCC1)c1cc(-c2ccccc2)on1` the max response was 30.6% (active). Molecule `CN(C)CCSc1nc(N)c2c3c(sc2n1)COC(C)(C)C3` has a max response of -2.73%. `O=C(O)c1ccccc1-c1ccccc1C(=O)Nc1cccc2ccccc12` showed a max response of -3.02%. `O=C(Nc1sc2c(c1C(=O)O)CCC2)c1ccccc1F` showed a max response of -2.19%. With `O=C(NCc1ccccc1Cl)C1CCCN1S(=O)(=O)c1ccc(F)cc1` (configuration not stated) the max response was -3.67%. Molecule `COc1ccc(C(=O)N/N=C2\CCS(=O)(=O)c3ccc(F)cc32)cc1OC` has a max response of -4.85%. `COc1ccc(OCC(=O)NNC(=O)c2ccc(-c3ccccc3)cc2)cc1` gave a max response of -2.64%. For `CCCC1CCC(=NNC(=S)NCCc2ccccc2)CC1` (configuration not stated), the max response was 13.6%. `CCOc1cc(NC(=S)NCCCN(C)C)c(OCC)cc1NC(=O)C1CC1` showed a max response of -1%. Work on `Cc1cccc(NC(=O)NC2(C)CCS(=O)(=O)C2)c1` (configuration not stated) yielded a max response of 1.38%. In the case of `O=C(/C=C/c1ccc2c(c1)OCO2)NCc1cn2cc(Cl)ccc2n1`, the max response is reported as 2.11%. With `Cc1noc(C)c1COc1ccc2ccc(=O)oc2c1` the max response was -2.41%.
